# CDK5 p35 inh = CDK5/p35 (human) kinase inhibition; inhibition, % at 10 µM; Recombinant CDK5/p35, ADP-Glo luminescence, 60 min; hit rate 0.01% among 330,000; AID 488839; Q00535+Q15078;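 active = highest replicate inhibition of at least 50% and at least 75% of replicates reaching 50%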;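 also: plate controls were DMSO neutral control for no effect and GW8510 at 10 µM for full effect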
# Target sequence (Q00535 whole entry, looked up): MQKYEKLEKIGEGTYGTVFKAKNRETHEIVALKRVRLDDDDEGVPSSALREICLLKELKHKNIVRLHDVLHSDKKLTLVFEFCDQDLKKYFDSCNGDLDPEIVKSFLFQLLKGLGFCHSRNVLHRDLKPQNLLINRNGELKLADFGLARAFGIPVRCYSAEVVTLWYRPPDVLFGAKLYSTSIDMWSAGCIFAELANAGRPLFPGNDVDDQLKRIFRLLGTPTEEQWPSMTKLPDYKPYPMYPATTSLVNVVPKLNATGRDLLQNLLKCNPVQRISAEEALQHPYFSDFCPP
# Target sequence (Q15078 whole entry, looked up): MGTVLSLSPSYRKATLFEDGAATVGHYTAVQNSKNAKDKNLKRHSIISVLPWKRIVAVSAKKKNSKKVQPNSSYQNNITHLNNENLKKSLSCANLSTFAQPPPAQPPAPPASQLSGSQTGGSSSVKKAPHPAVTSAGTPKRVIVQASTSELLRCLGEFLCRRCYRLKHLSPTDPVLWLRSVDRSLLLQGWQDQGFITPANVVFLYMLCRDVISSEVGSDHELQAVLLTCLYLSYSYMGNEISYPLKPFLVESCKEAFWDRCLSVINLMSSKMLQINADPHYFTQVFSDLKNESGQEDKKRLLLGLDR
# N-glyco inh = blocks N-linked glycosylation in D54 reporter cells; reporter increase, % at 12.5 µM; AID 588692; D54 ERlucT glycosylation luciferase reporter, 24 h; percent of 100 nM tunicamycin response; hit rate 0.23% among 360,000;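 active = mean luciferase reporter signal, scaled so untreated is 0 and the glycosylation-blocking control 100, at or above a set limit in every replicate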;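 also: luciferase carries N-glycosylation sites so blocking glycosylation raises the light; 0% = median of neutral control wells and 100% = median of 100 nM tunicamycin wells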
# ALR inh = inhibitors of human sulfhydryl oxidase ALR | hit rate 3.8% among 290,000 | purified ALR, DTT oxidation, H2O2 HRP-luminol luminescence | AID 485317 | inhibition, % (concentration not given with the values) | P55789;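 active = mean replicate inhibition above about 79%, with every replicate also reaching it, limit read from the data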
# Mot1-301 SUMO = SUMOylation pathway inhibition by Mot1-301 growth rescue. S. cerevisiae Mot1-301 growth rescue, ATP luminescence, 38.5C; percent above DMSO median, 100 means doubled. growth rescue, % at 18.8 µM. hit rate 1% among 320,000. AID 2716;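 active = every valid replicate shows activation above 250% relative to neutral control wells; inactive = the rest, any valid replicate at or below 250%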;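 also: OY570 slx delta 5 strain wells were the positive control but not used for scaling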
# Casp6 inh = blocks human caspase-6 cleavage activity | P55212 | purified caspase-6, Z-VEID-R110 cleavage fluorescence | inhibition, % at 12.5 µM | hit rate 0.53% among 350,000;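 active = mean inhibition across replicates at least about 35%, with every replicate also reaching that limit, limit read from the data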;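 also: 0% = median of neutral control wells and 100% = no fluorescence left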
# NSD2 inh = inhibitors of human histone methyltransferase NSD2 | hit rate 0.54% among 310,000 | NSD2 peptide methylation, AlphaScreen, 120 min | O96028 | inhibition, % at 12.5 µM | AID 743445; in the data active = inhibition above about 50%
# * hit, by the source's call; . = no result shown. Only some compounds are listed: those with a hit (about 3.9% of all), similar ones and a draw of the others.
SMILES,CDK5 p35 inh,N-glyco inh,ALR inh,Mot1-301 SUMO,Casp6 inh,NSD2 inh
Cc1cc(-n2nnc3ccccc32)nc2ccccc12,0,3,7,0,55*,36
CN=C(C)C1=C(O)C(C(=O)OC)C(C)(C)CC1=O (centres undefined),0,2,-5,.,.,-1
Cc1ccc2c(c1)[C@H]1[C@H](CO2)[C@H](c2ccccc2)[C@]2(C)C(=O)Nc3cc(Cl)ccc3C(=O)N12,1,22,-2,72,.,.
COc1cc(/C=C/C(=O)OCC(=O)NCc2ccc(F)cc2)ccc1O,0,18,.,16,-2,-1
CCOC(=O)c1cc(-c2ccccc2)nc2nc(N3CCCCC3)sc12,1,-1,2,-20,.,-1
O=C(NC1CCCCCC1)c1ccc[nH]c1=S,2,1,92*,.,4,-5
CC(C)CC#Cc1ccc2c(c1)O[C@@H](CN(C)C(=O)c1cccnc1)[C@@H](C)CN([C@@H](C)CO)S2(=O)=O,.,.,.,.,2,.
CCOc1ccc(Nc2nc(N3CCOCC3)nc(N3CCOCC3)n2)cc1,0,-5,2,3,41*,-1
CCOC(=O)Cn1nc(C)c(-c2ccccc2)c1N,0,-1,36,-8,.,-1
Cc1ccc(C(C(=O)NC2CCCCC2)N(CC2CCCO2)C(=O)CNC(=O)c2cccs2)cc1 (centres undefined),0,-3,-5,-14,.,22
N#Cc1c(SCC(=O)Nc2ccccc2C(F)(F)F)sc2c(O)cc(=O)[nH]c12,-2,0,16,11,43*,13
CC(C)(C)c1ccc(C(=O)NC(=S)NNC(=O)COc2ccccc2)cc1,5,5,99*,-30,-4,.
COc1cc(/C=C2\SC(=S)N(NC(C)=O)C2=O)ccc1OC(=O)c1ccco1,1,4,98*,-6,-1,5
O=C(COc1nc2ccccc2nc1N1CCOCC1)Nc1ccc(S(=O)(=O)N2CCCC2)cc1,1,-2,-2,-4,-2,-2
COCCNC(=O)CCSc1nc(-c2ccc(OC)cc2)cc(C(F)(F)F)n1,-4,0,-1,43,.,-1
O=C(CCc1ccco1)CCc1ccco1,1,-2,.,.,76*,-2
CC(C)CCc1c(O)nc(SCC(C)C)[nH]c1=O,0,0,89*,7,-1,-2
Cc1cccc(-c2nc(CS(=O)CC(=O)NCc3cccs3)c(C)o2)c1 (centres undefined),0,2,.,-3,0,.
COc1ccccc1C1CC(=O)Oc2cc(O)ccc21 (centres undefined),-3,2,.,.,2,.
Cc1ccc(NC(=O)C(C)SCc2nc3sc(C)c(C)c3c(=O)[nH]2)nc1 (centres undefined),-3,-3,99*,161,5,4
COCC#Cc1cnc2c(c1)C(=O)N([C@@H](C)CO)C[C@H](C)[C@@H](CN(C)C(=O)Nc1ccccc1F)O2,.,.,.,.,3,.
CO[C@@H](CN(C)C(=O)C1CCOCC1)[C@@H](C)CN(C(=O)Nc1ccc(F)cc1)[C@@H](C)CO,.,.,.,.,0,.
Cc1ccc(-n2c(SCC(=O)Nc3cc(C)on3)nc3c(c2=O)SC(C)C3)cc1 (centres undefined),0,2,91*,-15,-2,.
CC1Cc2nc(SCC(=O)Nc3nccs3)n(C)c(=O)c2S1 (centres undefined),-1,3,98*,30,2,.
Cc1ccc(CSc2nc3c(c(SCC(=O)O)n2)CCCC3)cc1,0,-1,97*,6,.,-9
SMILES,CDK5 p35 inh,N-glyco inh,ALR inh,Mot1-301 SUMO,Casp6 inh,NSD2 inh
CO[C@@H]1CN(C)C(=O)c2ccc(NS(=O)(=O)c3cn(C)cn3)cc2OC[C@H](C)N(Cc2cccc(F)c2)C[C@@H]1C,.,.,.,.,0,.
N#C/C(=C\c1ccccc1C(F)(F)F)C(=O)Nc1ccccc1,1,2,90*,-1,3,-1
Cc1ccc(NC2CCCN(C(=O)c3cccc4nccnc34)C2)cc1C (centres undefined),1,3,88*,12,-3,2
COc1ccc(C2C(C(C)=O)=C(O)C(=O)N2c2ccc(O)cc2)cc1 (centres undefined),-1,4,88*,80,2,5
CN(C)C(=O)C[C@@H]1C=C[C@H](NS(=O)(=O)c2ccccc2)[C@@H](CO)O1,.,.,.,.,4,.
Cc1cc(N)n(-c2nc3ccccc3s2)n1,-3,-2,99*,.,-1,0
Cc1ccsc1/C=N/N1CCN(c2ccccc2)CC1,1,1,13,-6,0,-1
CC(C)CCn1c(=O)c2ccccc2n2c(CCC(=O)NCC3CCCO3)nnc12 (centres undefined),1,1,0,7,38*,-1
CC(=O)N1CC(=O)N2[C@H](CO)[C@H](c3ccc(C#Cc4cccnc4)cc3)[C@@H]2C1,.,.,.,.,-1,.
O=C(Nc1cccc(Cl)c1)N[C@H]1CC[C@@H](CCNC(=O)C2CCC2)O[C@@H]1CO,.,.,.,.,0,.
Cn1c(-c2ccccc2)cnc1NCc1ccc(-c2ccccc2)cc1,-1,-2,12,383*,-1,2
O=C(NNC(=S)NC(=O)c1ccco1)c1ccc(F)cc1,0,2,97*,-18,-6,0
CC(=O)N(C1=C(N)C(=O)c2ccccc2C1=O)C(C)C,-1,6,.,385,12,81*
COc1ccccc1/C=C/C(=O)Nc1ccc(S(=O)(=O)Nc2cc(C)nc(C)n2)cc1,0,1,50,351*,-1,.
Oc1c(Cl)cc(Cl)cc1CNc1ccc(Br)cn1,-2,0,93*,282,.,-5
O=C(O)c1ccc(N2C(=O)CC(N3CCN(c4ccc(Cl)cc4)CC3)C2=O)cc1 (centres undefined),0,0,23,-2,2,1
OCC#CCSc1nnc(-c2ccncc2)o1,-2,-1,-3,-19,.,39
COc1ccc(C#Cc2cnc3c(c2)C(=O)N([C@@H](C)CO)C[C@@H](C)[C@@H](CN(C)C(C)=O)O3)cc1,.,.,.,.,-1,.
C[C@H]1CN([C@@H](C)CO)C(=O)Cc2cc(NS(C)(=O)=O)ccc2O[C@@H]1CN(C)S(=O)(=O)c1ccc(F)cc1,.,.,.,.,0,.
O=C(C[C@H]1CC[C@H](NS(=O)(=O)c2ccccc2F)[C@H](CO)O1)NCCCN1CCOCC1,.,.,.,.,2,.
C[C@@H]1CN([C@H](C)CO)C(=O)c2cc(NC(=O)c3ccncc3)ccc2O[C@@H](C)CCCCO[C@@H]1CN(C)C(=O)c1ccccc1,.,.,.,.,2,.
COc1cc2c(cc1OC)C(=O)N1[C@H]3c4cc(Cl)ccc4OC[C@@H]3[C@H](c3ccccc3)[C@]1(C)C(=O)N2,-1,45*,.,69,1,.
CS(=O)(=O)c1nc(-c2ccc(F)cc2)cc(C(F)(F)F)n1,1,-22,.,.,-2,1
CO[C@H]1CN(C)C(=O)c2ccc(NS(C)(=O)=O)cc2OC[C@@H](C)N(C(=O)NC(C)C)C[C@H]1C,.,.,.,.,5,.
CC(C)(C)N/N=C1\CC(c2ccccc2)Oc2ccccc21 (centres undefined),-1,-3,14,-22,.,0
C/C=C/c1ccc([C@@H]2[C@@H](C#N)N(C(=O)CN3CCOCC3)[C@H]2CO)cc1,.,.,.,.,4,.

# Bioassay records as filed in PubChem BioAssay.
